GLP1R ag – qHTS of GLP-1 Receptor Agonists. HEK293 GLP-1R CRE-luciferase, luminescence, 4-6 h; cells express a hypersensitive GLP-1R form. AID 624172, 2012. Glucagon-like peptide 1 receptor (Homo sapiens), P43220. Potency, µM (highest dose often 45.6 µM), usual class: activators. 0.007% of 380,000 active
GLP1R inv ag – qHTS of GLP-1 Receptor Inverse Agonists (Inhibition Mode); Glucagon-like peptide 1 receptor (Homo sapiens), P43220; HEK293 GLP-1R CRE-luciferase, luminescence, 24 h; GLP-1R form is constitutively active; Potency, µM (series often up to 38.3 µM), hits mostly inhibitors; 1.6% of 410,000 active; also: nearly all actives have a fitted effect of over 55% in size
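Constitutively active GLP-1R drives a cAMP-responsive luciferase in stably transfected HEK293 cells; test compounds are added after overnight (12 h) attachment and left 24 hr, and signal loss in luminescence marks inhibition.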
12-LOX inh – Primary qHTS assay for inhibitors of human arachidonate 12S-lipoxygenase (ALOX12): Round 2. AID 1671190, 2021. purified 12hLO, xylenol orange hydroperoxide absorbance. Potency, µM (series often up to 108 µM), hits mostly inhibitors. Polyunsaturated fatty acid lipoxygenase ALOX12 (Homo sapiens), P18054. 1.1% of 580,000 active
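Hydroperoxide product was detected by ferrous iron/xylenol orange as the 573 to 405 nm absorbance ratio. Arachidonic acid at 40 uM (final) was turned over for 30 min at room temperature by 150 nM human 12hLO, pH 7.0 Hepes buffer, after 15 min compound preincubation.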
GLS inh – qHTS for Inhibitors of Glutaminase (GLS); GLS enzymatic activity, qHTS titration; 0.21% of 410,000 active; Potency, µM (titrated, usually from 45.5 µM), most hits filed as inhibitors; Glutaminase kidney isoform, mitochondrial (Homo sapiens), O94925; AID 624170, 2012
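Enzyme dispensed in phosphate buffer (45 mM, pH 8.2, 0.02% Tween-20), compounds pinned in, then 1 mM L-glutamine solution and the glutamate oxidase–HRP–Amplex Red mix added; fluorescence read immediately and again after 30 min at room temperature.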
PTHR1 agonist – qHTS for PTHR1 Agonists: Primary Screen. Parathyroid hormone/parathyroid hormone-related peptide receptor (Homo sapiens), Q03431. HEK293 GP2 PTHR1 cells, GloSensor cAMP luminescence, 1 h. Potency, µM (titrated, usually from 115 µM), usual class: activators. 0.075% of 410,000 active; also: nearly all actives have a fitted effect of over 55% in size
Target sequence (Q03431 whole entry, looked up): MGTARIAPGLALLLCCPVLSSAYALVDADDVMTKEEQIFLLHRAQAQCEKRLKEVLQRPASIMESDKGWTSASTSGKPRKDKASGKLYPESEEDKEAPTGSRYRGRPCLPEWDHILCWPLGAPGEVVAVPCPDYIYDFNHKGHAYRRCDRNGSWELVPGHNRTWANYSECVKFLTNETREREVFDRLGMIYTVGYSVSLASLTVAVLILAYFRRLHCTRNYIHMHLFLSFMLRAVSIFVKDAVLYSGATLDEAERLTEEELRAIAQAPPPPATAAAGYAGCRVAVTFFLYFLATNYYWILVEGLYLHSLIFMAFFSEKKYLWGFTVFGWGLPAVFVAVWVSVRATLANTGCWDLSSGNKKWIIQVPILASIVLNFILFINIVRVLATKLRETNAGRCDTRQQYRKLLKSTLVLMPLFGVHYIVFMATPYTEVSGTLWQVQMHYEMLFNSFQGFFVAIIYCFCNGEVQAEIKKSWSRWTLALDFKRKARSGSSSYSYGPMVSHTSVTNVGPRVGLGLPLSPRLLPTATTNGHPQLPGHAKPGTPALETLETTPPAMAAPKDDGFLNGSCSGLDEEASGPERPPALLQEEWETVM
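HEK-293-derived GP2 cells expressing PTHR1 and a GloSensor cAMP reporter, 3,000/well, plated overnight, given luciferin plus IBMX (each 0.5 mM as added) for 1 h at 37 °C, then compound for 1 h at 37 °C. Luminescence was read after 15 min at room temperature.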
Glioma ERSR ind – qHTS for Inducers of the Endoplasmic Reticulum Stress Response (ERSR) in Human Glioma: qHTS. U87-MG GRP78 promoter luciferase reporter, 16 h. Potency, µM, most hits filed as activators. 0.02% of 420,000 active; also: series mostly up to about 76 µM; nearly all actives have a fitted effect of over 35% in size
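Stably transfected U87-MG human glioma cells carrying a GRP78-based luminescent sensor were seeded at 1000 cells/well, pin-dosed with compounds and incubated 16 h. Luciferase reagent was then added, and end-point luminescence was read after 10 min at room temperature.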
Hits are given with their value; ! = not confirmed by another sample. Rows were chosen to be rich in hits. Some 2.3% of all compounds tested hit in one or more screens of this group. Calls follow the shape of the dose curve; as a rule, active = well fitted curve in the direction sought with a large enough effect; inconclusive = small, poorly fitted or top-dose-only effect, or another doubt; inactive = no such curve, though single readings can be large; an effect the other way counts as inactive or inconclusive.

For COc1ccc(CNC(=O)C2CCN(C(=O)c3ncn4c3COC(c3ccccc3)C4)CC2)cc1 (stereo unspecified) the results were 12-LOX inh inactive.
Cc1cc(C)c2c(=O)cc(C(=O)Nc3ccc(Cl)cc3)oc2c1 was read as 12-LOX inh inactive.
Screening Cn1nc(C(F)(F)F)c(-c2ccc(Br)cc2)c1NC(=O)c1ccco1 returned GLP1R ag inactive, GLP1R inv ag 7.1µM, 12-LOX inh inactive, GLS inh inactive, PTHR1 agonist inactive and Glioma ERSR ind inactive.
Screening O=C(CSc1nnnn1-c1cccc2c1CCCC2)N1CCCC1 returned GLP1R ag inactive, GLP1R inv ag inconclusive, 12-LOX inh inactive, GLS inh inactive, PTHR1 agonist inactive and Glioma ERSR ind inactive.
Screening Cc1ccc(NNC(=O)C(O)(c2cccc(C(F)(F)F)c2)c2cccc(C(F)(F)F)c2)cc1 returned GLP1R ag inactive, GLP1R inv ag 3.2µM, 12-LOX inh inactive, GLS inh inactive, PTHR1 agonist inactive and Glioma ERSR ind inactive.
`Cc1ccc(NC(=S)NNC(=S)Nc2ccc(C)cc2C)cc1` gave GLP1R ag inactive, GLP1R inv ag inconclusive, 12-LOX inh 35µM, GLS inh inconclusive, PTHR1 agonist inactive and Glioma ERSR ind inactive.
`COc1cc(C=c2c3ccccc3n3c2cc(-c2ccccc2)[n+]3C)cc(OC)c1OC` gave GLP1R ag inactive, GLP1R inv ag inconclusive, 12-LOX inh inconclusive, GLS inh inactive, PTHR1 agonist inactive and Glioma ERSR ind inactive.
O=C(NCCCCc1ccccc1)c1cccc(NC(=O)c2ccccc2)c1 was read as GLP1R ag inactive, GLP1R inv ag 10µM, 12-LOX inh inconclusive, GLS inh inactive, PTHR1 agonist inactive and Glioma ERSR ind inactive.
Cc1ccc(C(=O)c2ccccc2C(=O)OCC(=O)Nc2ccc(SC(F)F)cc2)cc1 was read as GLP1R ag inactive, GLP1R inv ag 8.9µM, 12-LOX inh inactive, GLS inh inactive, PTHR1 agonist inactive and Glioma ERSR ind inactive.
For COCC(C)n1c(C)cc(C(=O)Cn2cnc3sccc3c2=O)c1C (stereo unspecified) the results were 12-LOX inh inactive.
Screening COc1ccc2oc(=O)c(S(=O)(=O)N3CCC(C)CC3)cc2c1 returned 12-LOX inh inactive.
`Cc1ccc(S(=O)(=O)NN=CC=CC=NNS(=O)(=O)c2ccc(C)cc2)cc1` gave GLP1R ag inactive, GLP1R inv ag inactive, 12-LOX inh 4µM, GLS inh inactive, PTHR1 agonist inactive and Glioma ERSR ind inactive.
Cc1ccc2c(c1)-c1[nH]c(=S)ncc1CS2 was read as GLP1R ag inactive, GLP1R inv ag inactive, 12-LOX inh 32µM, GLS inh inactive, PTHR1 agonist inactive and Glioma ERSR ind inactive.
For NNc1ncnc2c1cnn2-c1ccccc1 the results were GLP1R ag inactive, GLP1R inv ag 10µM, 12-LOX inh inactive, GLS inh inactive, PTHR1 agonist inactive and Glioma ERSR ind inactive.
For CCCNC(=O)CN(C)Cc1cccc2cccnc12 the results were 12-LOX inh inactive.
CC(=O)N1CCN(c2ccc(NCc3ccc(C)cc3)cc2)CC1 was read as GLP1R ag inactive, GLP1R inv ag inactive, 12-LOX inh inconclusive, GLS inh inactive, PTHR1 agonist inactive and Glioma ERSR ind inactive.
For Nc1ccc2cc(S(=O)(=O)O)cc(S(=O)(=O)O)c2c1 the results were 12-LOX inh inactive.
Screening Cc1ccc(-n2c(Cc3cccc4ccccc34)n[nH]c2=S)c(C)c1 returned GLP1R ag inactive, GLP1R inv ag inconclusive, 12-LOX inh inconclusive, GLS inh 10µM, PTHR1 agonist inactive and Glioma ERSR ind inactive.
S=c1nn[nH]c2ccccc12 was read as GLP1R ag inactive, GLP1R inv ag inactive, 12-LOX inh 32µM, GLS inh inactive, PTHR1 agonist inactive and Glioma ERSR ind inactive.
Screening CN(C)c1ccc(N=Nc2ccc(C(=O)O)cc2)cc1 returned GLP1R ag inactive, GLP1R inv ag 2.5µM, 12-LOX inh inactive, GLS inh inactive, PTHR1 agonist inactive and Glioma ERSR ind inactive.
`C=CCC[C@@H](Cc1ccc(F)cc1)C(=O)OC[C@H](Cc1c[nH]c2ccccc12)NC(=O)[C@@H](CC=C)CC(=O)N[C@@H](CO)Cc1ccccc1` gave GLP1R ag inactive, GLP1R inv ag inconclusive, 12-LOX inh inactive, GLS inh inactive, PTHR1 agonist inactive and Glioma ERSR ind inactive.
`S=C(NCCN1CCOCC1)N/N=C/c1c2ccccc2cc2ccccc12` gave GLP1R ag inactive, GLP1R inv ag inconclusive, 12-LOX inh inconclusive, GLS inh inactive, PTHR1 agonist inactive and Glioma ERSR ind inactive.
Screening S=C(NCCCN1CCOCC1)Nc1ccc(Nc2ccccc2)cc1 returned GLP1R ag inactive, GLP1R inv ag inactive, 12-LOX inh inactive, GLS inh inconclusive, PTHR1 agonist inactive and Glioma ERSR ind inactive.
Screening CC1=CC(=O)C2=C(C)C[C@H](OC(=O)c3ccccc3Br)[C@@H]3[C@H](OC(=O)[C@H]3C)[C@@H]12 returned 12-LOX inh inactive.
Cc1ccc(C(=O)/C=C\N(C)C)cc1 was read as 12-LOX inh 56µM.
`Cc1cc(Br)cn2c(Cc3cccc(Cl)c3)c(-c3cccc(Cl)c3)nc12` gave GLP1R ag inactive, GLP1R inv ag 10µM, 12-LOX inh inconclusive, GLS inh inactive and PTHR1 agonist inactive.
For Cc1noc(C(C)C)c1C(=O)NCc1cccnc1OC1CCCC1 the results were 12-LOX inh inactive.
